Test results taken from the supplement of paper PMC11732987, “Enantioselective OTUD7B fragment discovery through chemoproteomics screening and high-throughput optimisation” (Communications Chemistry, 2025).

Key:
Test in all cases: log2 ratio of Biotin-Ahx-Ub-VS probe labelling (fragment/DMSO); higher = less target engagement (more negative = stronger competition), active = hit call of the paper (q ≤ 0.05, log2 ratio ≤ -1)
Details in all cases: compound concentration: 200 uM; treatment time: 3 h
USP42 = molecular target: T1, USP42 (UniProt Q9H9J4)
T1 sequence (whole entry): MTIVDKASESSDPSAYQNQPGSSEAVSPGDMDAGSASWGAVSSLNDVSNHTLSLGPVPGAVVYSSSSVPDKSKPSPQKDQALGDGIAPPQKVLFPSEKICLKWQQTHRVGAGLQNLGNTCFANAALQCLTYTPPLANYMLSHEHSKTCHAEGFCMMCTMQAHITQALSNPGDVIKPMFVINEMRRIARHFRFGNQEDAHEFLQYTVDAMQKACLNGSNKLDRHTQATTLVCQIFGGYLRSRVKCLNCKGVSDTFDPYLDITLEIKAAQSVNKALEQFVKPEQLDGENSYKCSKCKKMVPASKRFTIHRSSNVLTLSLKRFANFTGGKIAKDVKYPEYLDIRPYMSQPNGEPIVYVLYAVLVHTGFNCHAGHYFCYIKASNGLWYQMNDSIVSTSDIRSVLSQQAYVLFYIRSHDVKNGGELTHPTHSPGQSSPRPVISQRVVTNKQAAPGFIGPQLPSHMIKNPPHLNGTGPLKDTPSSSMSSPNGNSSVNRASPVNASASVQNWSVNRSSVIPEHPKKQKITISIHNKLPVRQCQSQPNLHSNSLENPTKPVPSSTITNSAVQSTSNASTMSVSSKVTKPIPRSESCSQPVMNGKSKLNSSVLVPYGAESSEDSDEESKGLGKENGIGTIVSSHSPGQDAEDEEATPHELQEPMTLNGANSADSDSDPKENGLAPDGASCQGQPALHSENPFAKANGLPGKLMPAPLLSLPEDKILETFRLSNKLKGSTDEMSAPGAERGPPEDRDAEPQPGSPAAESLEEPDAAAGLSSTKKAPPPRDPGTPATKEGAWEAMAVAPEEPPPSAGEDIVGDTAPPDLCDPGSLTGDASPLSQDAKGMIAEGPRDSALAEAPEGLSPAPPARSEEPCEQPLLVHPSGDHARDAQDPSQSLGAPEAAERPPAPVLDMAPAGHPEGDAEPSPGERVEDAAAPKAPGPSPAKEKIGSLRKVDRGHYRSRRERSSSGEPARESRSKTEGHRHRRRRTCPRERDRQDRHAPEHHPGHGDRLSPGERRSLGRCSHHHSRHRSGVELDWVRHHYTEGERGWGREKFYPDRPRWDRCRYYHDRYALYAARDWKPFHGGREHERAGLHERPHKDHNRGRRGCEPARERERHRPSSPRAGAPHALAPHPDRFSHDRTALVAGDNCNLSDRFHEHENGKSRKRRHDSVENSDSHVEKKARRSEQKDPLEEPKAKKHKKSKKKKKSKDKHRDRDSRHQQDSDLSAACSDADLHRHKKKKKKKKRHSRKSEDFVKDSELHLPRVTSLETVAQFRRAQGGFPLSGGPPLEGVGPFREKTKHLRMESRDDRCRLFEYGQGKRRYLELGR
How it was run: (§1)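 Using Biotin-Ahx-Ub-VS at 0.5 µM final for 1 h, DUBs were labelled in HEK293T lysate (495 µg per sample) that had first been treated in triplicate with fragment at 200 µM or vehicle for 3 h. NeutrAvidin enrichment, LysC and trypsin digestion and diaPASEF LC-MS/MS followed. Spectronaut label-free quantities were global-median-normalised. Values are average log2 fragment/vehicle ratios by unpaired t-test, using proteins with ≥2 unique peptides.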

USP46 = USP46 (UniProt P62068)
How it was run: as §1

USP47 = molecular target: T2, USP47 (UniProt Q96K76)
T2 sequence (whole entry): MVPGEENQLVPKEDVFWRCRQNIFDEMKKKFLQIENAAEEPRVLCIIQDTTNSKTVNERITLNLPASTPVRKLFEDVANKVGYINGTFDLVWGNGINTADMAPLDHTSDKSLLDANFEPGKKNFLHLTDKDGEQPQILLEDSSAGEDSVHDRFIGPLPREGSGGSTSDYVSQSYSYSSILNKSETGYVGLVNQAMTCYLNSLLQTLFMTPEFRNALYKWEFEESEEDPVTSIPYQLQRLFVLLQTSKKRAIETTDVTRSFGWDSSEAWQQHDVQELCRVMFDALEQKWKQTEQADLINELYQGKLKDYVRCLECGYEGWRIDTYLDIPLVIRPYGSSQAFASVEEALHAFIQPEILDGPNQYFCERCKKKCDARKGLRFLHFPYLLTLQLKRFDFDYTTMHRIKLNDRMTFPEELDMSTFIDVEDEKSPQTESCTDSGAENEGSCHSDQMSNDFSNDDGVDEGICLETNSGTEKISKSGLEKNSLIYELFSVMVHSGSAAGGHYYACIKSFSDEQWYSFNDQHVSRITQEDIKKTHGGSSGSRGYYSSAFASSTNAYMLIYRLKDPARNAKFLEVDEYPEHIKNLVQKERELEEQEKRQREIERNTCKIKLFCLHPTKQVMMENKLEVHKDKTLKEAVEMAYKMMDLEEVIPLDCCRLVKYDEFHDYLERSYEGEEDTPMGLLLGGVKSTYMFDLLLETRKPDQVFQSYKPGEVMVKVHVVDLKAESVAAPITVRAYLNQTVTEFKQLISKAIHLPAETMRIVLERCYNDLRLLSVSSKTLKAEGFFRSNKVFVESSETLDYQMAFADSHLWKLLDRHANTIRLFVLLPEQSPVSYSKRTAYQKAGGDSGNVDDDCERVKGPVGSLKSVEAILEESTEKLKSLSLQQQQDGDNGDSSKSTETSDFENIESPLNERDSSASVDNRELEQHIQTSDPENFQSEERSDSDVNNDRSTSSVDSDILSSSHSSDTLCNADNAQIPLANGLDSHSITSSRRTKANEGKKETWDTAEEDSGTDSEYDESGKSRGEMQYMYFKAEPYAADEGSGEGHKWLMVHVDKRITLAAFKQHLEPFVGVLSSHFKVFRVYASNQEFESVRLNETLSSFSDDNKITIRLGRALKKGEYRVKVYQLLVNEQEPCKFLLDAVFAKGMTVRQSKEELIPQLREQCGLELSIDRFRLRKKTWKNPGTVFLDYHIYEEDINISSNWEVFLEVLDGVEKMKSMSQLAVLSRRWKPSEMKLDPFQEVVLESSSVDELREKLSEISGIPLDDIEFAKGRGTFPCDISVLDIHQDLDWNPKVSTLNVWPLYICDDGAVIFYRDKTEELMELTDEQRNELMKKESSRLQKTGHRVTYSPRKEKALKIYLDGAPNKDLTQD
How it was run: as §1

USP48 = molecular target: T3, USP48 (UniProt Q86UV5)
T3 sequence (whole entry): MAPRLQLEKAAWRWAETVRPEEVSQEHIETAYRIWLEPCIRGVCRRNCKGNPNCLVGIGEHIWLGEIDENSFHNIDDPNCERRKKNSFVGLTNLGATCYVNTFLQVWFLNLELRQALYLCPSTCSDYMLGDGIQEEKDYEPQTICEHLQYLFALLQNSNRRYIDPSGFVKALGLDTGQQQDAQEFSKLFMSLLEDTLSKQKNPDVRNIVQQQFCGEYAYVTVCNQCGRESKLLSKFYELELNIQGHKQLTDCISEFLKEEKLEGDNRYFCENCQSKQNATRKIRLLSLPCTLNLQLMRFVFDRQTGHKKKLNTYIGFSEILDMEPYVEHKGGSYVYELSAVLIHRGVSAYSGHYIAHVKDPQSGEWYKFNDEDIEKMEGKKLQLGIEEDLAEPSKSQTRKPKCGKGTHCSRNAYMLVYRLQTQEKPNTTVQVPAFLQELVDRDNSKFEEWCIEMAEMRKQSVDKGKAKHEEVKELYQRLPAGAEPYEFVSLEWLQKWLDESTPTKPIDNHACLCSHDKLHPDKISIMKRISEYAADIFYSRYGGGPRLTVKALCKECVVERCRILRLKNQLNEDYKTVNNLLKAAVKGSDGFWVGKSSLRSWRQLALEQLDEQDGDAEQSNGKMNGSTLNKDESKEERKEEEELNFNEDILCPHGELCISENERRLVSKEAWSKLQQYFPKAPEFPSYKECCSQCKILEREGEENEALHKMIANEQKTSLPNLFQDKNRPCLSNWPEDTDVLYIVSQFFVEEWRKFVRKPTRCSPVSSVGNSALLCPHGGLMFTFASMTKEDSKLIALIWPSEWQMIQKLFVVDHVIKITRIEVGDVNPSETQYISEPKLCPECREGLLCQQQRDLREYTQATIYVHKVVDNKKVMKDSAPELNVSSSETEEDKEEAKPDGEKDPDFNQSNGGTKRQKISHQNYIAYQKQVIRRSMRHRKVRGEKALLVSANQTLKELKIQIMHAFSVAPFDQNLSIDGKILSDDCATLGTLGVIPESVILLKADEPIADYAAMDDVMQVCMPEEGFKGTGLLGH
How it was run: as §1

USP5 = molecular target: T4, USP5 (UniProt P45974)
T4 sequence (whole entry): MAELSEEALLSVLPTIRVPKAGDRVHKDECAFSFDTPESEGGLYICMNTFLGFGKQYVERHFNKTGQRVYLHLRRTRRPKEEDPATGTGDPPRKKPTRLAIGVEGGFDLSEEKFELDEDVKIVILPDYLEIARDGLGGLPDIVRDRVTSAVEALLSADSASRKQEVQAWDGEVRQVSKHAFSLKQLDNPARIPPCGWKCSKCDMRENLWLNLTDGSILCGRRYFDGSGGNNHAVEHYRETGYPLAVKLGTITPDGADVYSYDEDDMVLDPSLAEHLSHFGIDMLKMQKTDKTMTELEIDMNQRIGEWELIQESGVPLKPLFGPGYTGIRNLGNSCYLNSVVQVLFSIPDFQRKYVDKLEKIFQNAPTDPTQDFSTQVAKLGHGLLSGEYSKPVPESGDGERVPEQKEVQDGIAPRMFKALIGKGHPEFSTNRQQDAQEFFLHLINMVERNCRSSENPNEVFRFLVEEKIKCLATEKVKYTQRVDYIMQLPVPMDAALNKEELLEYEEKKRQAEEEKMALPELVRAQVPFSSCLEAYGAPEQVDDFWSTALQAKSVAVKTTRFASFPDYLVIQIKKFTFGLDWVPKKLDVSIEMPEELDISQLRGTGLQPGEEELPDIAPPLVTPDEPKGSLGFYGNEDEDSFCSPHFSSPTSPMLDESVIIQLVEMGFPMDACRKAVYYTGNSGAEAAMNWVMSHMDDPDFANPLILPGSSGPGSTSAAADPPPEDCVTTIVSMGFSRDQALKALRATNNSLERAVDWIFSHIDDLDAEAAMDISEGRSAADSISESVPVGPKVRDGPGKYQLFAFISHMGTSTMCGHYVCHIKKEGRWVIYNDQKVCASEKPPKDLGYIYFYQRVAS
How it was run: as §1

USP54 = USP54 (UniProt Q70EL1)
How it was run: as §1

USP7 = USP7 (UniProt Q93009)
How it was run: as §1

USP8 = molecular target: T5, USP8 (UniProt P40818)
T5 sequence (whole entry): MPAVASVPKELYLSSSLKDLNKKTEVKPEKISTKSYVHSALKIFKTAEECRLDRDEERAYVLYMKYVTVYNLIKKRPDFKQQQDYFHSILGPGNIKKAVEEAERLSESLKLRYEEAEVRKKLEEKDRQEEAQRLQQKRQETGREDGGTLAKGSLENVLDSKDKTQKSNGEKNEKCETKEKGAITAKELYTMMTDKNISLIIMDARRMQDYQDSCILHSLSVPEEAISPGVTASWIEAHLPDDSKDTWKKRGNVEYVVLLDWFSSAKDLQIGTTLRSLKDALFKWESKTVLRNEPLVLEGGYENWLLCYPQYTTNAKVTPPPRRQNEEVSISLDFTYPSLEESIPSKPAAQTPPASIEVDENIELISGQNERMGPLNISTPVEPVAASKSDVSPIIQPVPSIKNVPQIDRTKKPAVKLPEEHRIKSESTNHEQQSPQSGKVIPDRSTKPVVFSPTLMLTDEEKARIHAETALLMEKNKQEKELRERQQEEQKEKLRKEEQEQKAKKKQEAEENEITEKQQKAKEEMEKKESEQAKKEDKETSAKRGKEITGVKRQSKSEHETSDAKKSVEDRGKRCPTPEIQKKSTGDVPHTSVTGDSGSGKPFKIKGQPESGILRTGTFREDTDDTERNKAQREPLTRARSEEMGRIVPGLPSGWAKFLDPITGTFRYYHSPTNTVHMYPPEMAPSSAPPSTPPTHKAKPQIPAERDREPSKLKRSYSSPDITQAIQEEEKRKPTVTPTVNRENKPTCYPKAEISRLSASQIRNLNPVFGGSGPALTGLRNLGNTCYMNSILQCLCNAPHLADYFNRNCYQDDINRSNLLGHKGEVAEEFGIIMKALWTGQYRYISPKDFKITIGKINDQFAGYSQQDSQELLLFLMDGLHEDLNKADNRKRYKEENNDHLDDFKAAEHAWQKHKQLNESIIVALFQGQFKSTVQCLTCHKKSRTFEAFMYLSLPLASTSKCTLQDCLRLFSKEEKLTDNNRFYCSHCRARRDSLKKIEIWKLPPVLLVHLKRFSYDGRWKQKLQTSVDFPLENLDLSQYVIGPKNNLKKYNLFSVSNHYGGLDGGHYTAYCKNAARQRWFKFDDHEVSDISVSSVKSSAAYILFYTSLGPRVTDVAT
How it was run: as §1

Measured: log2 ratio of Biotin-Ahx-Ub-VS probe labelling

Sequence of USP7 (Q93009 whole entry, looked up): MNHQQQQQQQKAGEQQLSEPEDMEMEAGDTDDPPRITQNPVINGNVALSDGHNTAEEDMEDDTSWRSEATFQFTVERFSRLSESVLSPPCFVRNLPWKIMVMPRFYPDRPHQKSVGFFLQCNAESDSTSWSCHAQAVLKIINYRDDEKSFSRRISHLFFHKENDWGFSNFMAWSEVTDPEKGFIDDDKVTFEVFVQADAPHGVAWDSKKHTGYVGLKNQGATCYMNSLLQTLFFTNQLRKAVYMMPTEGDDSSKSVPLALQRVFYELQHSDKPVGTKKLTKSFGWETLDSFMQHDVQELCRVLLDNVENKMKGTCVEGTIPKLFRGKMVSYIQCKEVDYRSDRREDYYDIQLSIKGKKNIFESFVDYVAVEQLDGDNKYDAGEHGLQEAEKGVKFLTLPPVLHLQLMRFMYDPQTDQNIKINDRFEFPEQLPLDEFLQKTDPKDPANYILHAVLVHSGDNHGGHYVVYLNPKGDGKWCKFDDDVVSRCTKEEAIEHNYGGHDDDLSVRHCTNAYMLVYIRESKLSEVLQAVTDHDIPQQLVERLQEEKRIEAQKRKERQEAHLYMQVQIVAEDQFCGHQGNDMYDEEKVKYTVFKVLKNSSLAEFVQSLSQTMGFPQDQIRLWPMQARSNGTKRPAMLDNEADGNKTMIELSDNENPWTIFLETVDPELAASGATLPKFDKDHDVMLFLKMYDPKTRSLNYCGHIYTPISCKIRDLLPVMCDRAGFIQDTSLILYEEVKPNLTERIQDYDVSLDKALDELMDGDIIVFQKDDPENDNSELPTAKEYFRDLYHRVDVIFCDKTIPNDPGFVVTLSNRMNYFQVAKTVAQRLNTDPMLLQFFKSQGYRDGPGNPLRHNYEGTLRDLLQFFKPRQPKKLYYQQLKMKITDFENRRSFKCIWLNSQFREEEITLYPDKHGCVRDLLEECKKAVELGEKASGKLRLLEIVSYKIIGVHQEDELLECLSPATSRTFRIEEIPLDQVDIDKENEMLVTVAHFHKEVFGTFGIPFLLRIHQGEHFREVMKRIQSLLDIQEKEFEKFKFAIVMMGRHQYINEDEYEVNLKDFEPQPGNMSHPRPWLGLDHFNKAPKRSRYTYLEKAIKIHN
Sequence of USP54 (Q70EL1 whole entry): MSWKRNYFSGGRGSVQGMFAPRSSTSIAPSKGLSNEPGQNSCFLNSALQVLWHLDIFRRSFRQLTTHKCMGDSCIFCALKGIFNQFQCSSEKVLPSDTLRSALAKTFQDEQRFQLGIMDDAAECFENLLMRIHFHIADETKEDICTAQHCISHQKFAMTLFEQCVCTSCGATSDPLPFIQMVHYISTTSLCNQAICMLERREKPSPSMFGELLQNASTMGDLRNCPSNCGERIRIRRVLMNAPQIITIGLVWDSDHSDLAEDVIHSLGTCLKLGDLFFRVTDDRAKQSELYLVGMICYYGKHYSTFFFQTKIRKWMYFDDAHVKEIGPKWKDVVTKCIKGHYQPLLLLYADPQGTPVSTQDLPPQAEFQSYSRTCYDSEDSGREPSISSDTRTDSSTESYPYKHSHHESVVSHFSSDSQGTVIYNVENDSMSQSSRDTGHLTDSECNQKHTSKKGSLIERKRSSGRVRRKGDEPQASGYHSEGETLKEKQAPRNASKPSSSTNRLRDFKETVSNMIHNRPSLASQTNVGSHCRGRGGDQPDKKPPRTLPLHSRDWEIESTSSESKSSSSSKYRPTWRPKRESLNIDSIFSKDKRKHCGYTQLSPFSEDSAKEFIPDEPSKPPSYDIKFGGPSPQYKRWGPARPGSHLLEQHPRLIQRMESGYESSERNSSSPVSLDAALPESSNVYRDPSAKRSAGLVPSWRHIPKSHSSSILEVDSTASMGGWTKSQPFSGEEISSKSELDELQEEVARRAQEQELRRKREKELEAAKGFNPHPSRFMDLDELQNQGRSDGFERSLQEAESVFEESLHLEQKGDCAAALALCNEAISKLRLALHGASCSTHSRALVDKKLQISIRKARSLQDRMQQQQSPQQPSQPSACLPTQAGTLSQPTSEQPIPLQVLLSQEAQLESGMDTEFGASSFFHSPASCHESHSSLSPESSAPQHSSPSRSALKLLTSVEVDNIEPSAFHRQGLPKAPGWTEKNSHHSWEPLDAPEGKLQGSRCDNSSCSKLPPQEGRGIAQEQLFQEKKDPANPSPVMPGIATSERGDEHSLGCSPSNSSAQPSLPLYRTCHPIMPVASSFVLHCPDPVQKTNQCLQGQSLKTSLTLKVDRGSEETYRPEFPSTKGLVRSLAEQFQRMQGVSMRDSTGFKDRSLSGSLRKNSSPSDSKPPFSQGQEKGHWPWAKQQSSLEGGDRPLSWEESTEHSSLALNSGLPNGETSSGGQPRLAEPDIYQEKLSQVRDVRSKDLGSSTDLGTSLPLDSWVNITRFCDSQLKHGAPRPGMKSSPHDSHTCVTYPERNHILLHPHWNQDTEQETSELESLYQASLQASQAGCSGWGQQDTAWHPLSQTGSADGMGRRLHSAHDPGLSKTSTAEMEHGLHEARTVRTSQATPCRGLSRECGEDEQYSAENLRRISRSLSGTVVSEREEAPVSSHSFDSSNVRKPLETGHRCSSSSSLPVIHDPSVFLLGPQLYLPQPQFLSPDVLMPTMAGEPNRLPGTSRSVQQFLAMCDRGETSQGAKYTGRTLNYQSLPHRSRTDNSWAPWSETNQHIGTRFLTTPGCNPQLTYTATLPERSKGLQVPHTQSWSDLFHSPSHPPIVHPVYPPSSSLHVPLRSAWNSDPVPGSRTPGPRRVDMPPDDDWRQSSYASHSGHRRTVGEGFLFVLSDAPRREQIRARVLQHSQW
Sequence of USP46 (P62068 whole entry): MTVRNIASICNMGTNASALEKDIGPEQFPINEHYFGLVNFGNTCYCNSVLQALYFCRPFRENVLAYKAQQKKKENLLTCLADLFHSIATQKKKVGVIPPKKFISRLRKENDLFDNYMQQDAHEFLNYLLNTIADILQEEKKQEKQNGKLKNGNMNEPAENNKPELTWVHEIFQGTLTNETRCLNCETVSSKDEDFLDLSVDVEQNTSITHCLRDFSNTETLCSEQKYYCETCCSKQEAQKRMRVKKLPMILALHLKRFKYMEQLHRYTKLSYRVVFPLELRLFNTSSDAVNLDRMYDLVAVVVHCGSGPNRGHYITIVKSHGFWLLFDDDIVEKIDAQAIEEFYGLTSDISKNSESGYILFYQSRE

Cc1conc1C1CN(C(=O)CCl)C1
active: USP7 -1.04
inactive: USP42 0.317 | USP46 -0.643 | USP47 -0.971 | USP48 -0.753 | USP5 -0.555 | USP54 1.02 | USP8 -0.915
